Results filed as inconclusive are left out. Active and inactive are the calls of the source. How the source made its calls, unless noted: active means hit-call score of the fitted dose curve at least 0.9, where 1 is the maximum; inactive means score below 0.9.
Key:
CD69, CD69 (gene 969) = experiment: BSK_LPS_CD69: BioMAP Diversity Plus: LPS Assay for CD69 Biomarker Activity (AID 2284303); conditions: primary human HUVEC with PBMC
How it was run: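 Human umbilical vein endothelial cells co-cultured with PBMC under LPS stimulation, chemical exposure 24 h; cell-surface CD69 measured by ELISA and fitted in the positive direction versus DMSO.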

[1] = IUF_NPC2a_radial_glia_migration_72hr: Leibniz Research Institute for Environmental Medicine (IUF) 72-hour Neural Progenitor Cell Migration Assay for Radial Glia Migration (NPC2a) (AID 2284299)
How it was run: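 Human fetal cortex (GW 16-19) neural progenitor spheres, 0.3 mm, plated on poly-D-lysine/laminin in N2 differentiation medium with compound from day 0. Radial glia migration distance (um, sphere core edge to migration edge) measured manually in four directions on 72 h brightfield images; well mean used.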

[2] = IUF_NPC2b_neuronal_migration_120hr: Leibniz Research Institute for Environmental Medicine (IUF) 120-hour Neural Progenitor Cell Migration Assay for Neuron Migration (NPC2b) (AID 2284300)
How it was run: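 Primary human fetal cortex neural progenitor spheres (0.3 mm) plated on poly-D-lysine/laminin in N2 differentiation medium, exposed 120 h with half-medium refresh at day 3. TUBB3-stained neuron distance from sphere core, normalized to radial glia migration, versus DMSO.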

[3] = IUF_NPC3_neuronal_differentiation_120hr: Leibniz Research Institute for Environmental Medicine (IUF) 120-hour Neuronal Differentiation Assay (NPC3) (AID 2284301)
How it was run: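 Human fetal (GW 16-19) neural progenitor spheres (0.3 mm) plated on poly-D-lysine/laminin in N2 differentiation medium, exposed 120 h at 37C with half-medium renewal day 3; 7 concentrations. TUBB3+ cells as % of Hoechst nuclei, CNN-identified; DMSO baseline.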

[4] = IUF_NPC4_neurite_length_120hr: Leibniz Research Institute for Environmental Medicine (IUF) 120-hour Neuronal Morphology Assay for Neurite Length (NPC4) (AID 2284302)
How it was run: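 Human fetal neural progenitor spheres (0.3 mm) plated on poly-D-lysine/laminin in N2 differentiation medium, exposed from day 0 for 120 h with half-medium refresh at day 3, 37C. Mean neurite length (um) of TUBB3-positive neurons from skeletonized immunostaining images; DMSO ≤0.1%.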

[5] = IUF_NPC5_oligodendrocyte_differentiation_120hr: Leibniz Research Institute for Environmental Medicine (IUF) 120-hour Oligodendrocyte Differentiation Assay (NPC5) (AID 2284304; active means hit-call score of the fitted dose curve at least 0.9, where 1 is the maximum;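 further: share of O4-positive cells among Hoechst nuclei found by CNN image analysis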)
How it was run: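 Primary human fetal (GW 16-19) neural progenitor spheres (0.3 mm) plated on poly-D-lysine/laminin in N2 differentiation medium, exposed from day 0 for 120 h with half-medium refresh at day 3; O4-positive cells as percent of Hoechst nuclei, CNN-identified, versus DMSO.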

[6] = IUF_NPC4_neurite_area_120hr: Leibniz Research Institute for Environmental Medicine (IUF) 120-hour Neuronal Morphology Assay for Neurite Area (NPC4) (AID 2284305; active means hit-call score of the fitted dose curve at least 0.9, where 1 is the maximum)
Method: (§1) IUF_NPC2-5 is a cell-based, multiplexed assay that uses hNPC, a human primary neural progenitor cells, with measurements taken at 72 or 120 hours after chemical dosing in a 96-well plate. Human neural progenitor cells (hNPC) are generated from human fetal brain cortex at gestational week (GW) 16-19. In the neural progenitor cell migration and differentiation assay (NPC2-5), hNPCs grown as spheres are plated on an extracellular matrix and migrate and differentiate out of the sphere core. The processes radial glia migration, neuronal and oligodendrocyte migration as well as neuronal differentiation, neuronal morphology and oligodendrocyte differentiation are studied using automated phase contrast imaging and automated fluorescence imaging in combination with high content image analysis. In parallel, the cell viability is assessed using an alamar blue viability assay and the cytotoxicity using a lactate dehydrogenase dependent membrane integrity assay.IUF_NPC4_neurite_area_120hr is one of 12 assay components measured from the IUF_NPC2-5 assay. […]
Culture protocol: After the cell expansion period the cells are cultured for up to four weeks in which they are passaged every week as described in 3.6. […] The plates are scanned using an automated high content imaging device and all nuclei and their positions are determined automatically based on their intensity and size. […]

[7] = IUF_NPC2-5_cytotoxicity_72hr: Cytotoxicity Assessment at 72 hours in the Leibniz Research Institute for Environmental Medicine (IUF) Neural Progenitor Cell Migration and Differentiation Assay for Cytotoxicity (NPC2-5) (AID 2284306; active means hit-call score of the fitted dose curve at least 0.9, where 1 is the maximum;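 further: LDH release into supernatant measured by resorufin fluorescence marking membrane damage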)
Method: as §1, with “assay.IUF_NPC2-5_cytotoxicity_72hr” for “assay.IUF_NPC4_neurite_area_120hr”, “assay. It is designed to measure the cytotoxicity at 72 hr as assessed by membrane integrity related to the LDH dependent reduction of resazurin to resorufin in the supernatant of each well. The cytotoxicity is measured as fluorescence signal (relative fluorescence unit) in a multiplate reader.” for “assay.”

[8] = IUF_NPC2-5_cytotoxicity_120hr: Cytotoxicity Assessment at 120 hours in the Leibniz Research Institute for Environmental Medicine (IUF) Neural Progenitor Cell Migration and Differentiation Assay (NPC2-5) (AID 2284307; active means hit-call score of the fitted dose curve at least 0.9, where 1 is the maximum)
How it was run: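 Human fetal neural progenitor spheres (0.3 mm, GW 16-19 cortex) were plated on poly-D-lysine/laminin in N2 differentiation medium and exposed for 120 h, with half-medium refresh at day 3. LDH release into supernatant was read by resorufin fluorescence.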

[9] = IUF_NPC2-5_cell_number_120hr: Cell Number Assessment at 120 hours in the Leibniz Research Institute for Environmental Medicine (IUF) Neural Progenitor Cell Migration and Differentiation Assay (NPC2-5) (AID 2284308);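 further: count of Hoechst-stained nuclei in migration zone around plated human neural progenitor spheres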
How it was run: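 Primary human fetal neural progenitor spheres (GW 16-19, 0.3 mm) plated on poly-D-lysine/laminin in N2 differentiation medium, exposed from day 0 for 120 h with half-medium refresh at day 3; Hoechst-positive nuclei counted in migration area versus DMSO control.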

## Cc1cc(C2(c3cc(C)c(O)cc3C)OS(=O)(=O)c3ccccc32)c(C)cc1O
CD69, CD69 (gene 969)
  outcome: inactive

## NCCNCCN
CD69, CD69 (gene 969)
  outcome: inactive

## CC(=O)OCCC(C)CC(C)(C)C (centres undefined)
CD69, CD69 (gene 969)
  outcome: inactive

## OC[C@H]1O[C@H](O[C@]2(CCl)O[C@H](CCl)[C@@H](O)[C@@H]2O)[C@H](O)[C@@H](O)[C@H]1Cl
CD69, CD69 (gene 969)
  outcome: inactive

## C=CCOC(=O)CCC1CCCCC1
CD69, CD69 (gene 969)
  outcome: inactive

## OC1OC[C@@H](O)[C@H](O)[C@H]1O (some centres undefined)
CD69, CD69 (gene 969)
  outcome: inactive

## Nc1cc([N+](=O)[O-])ccc1O
CD69, CD69 (gene 969)
  outcome: inactive

## CCC(=O)OCc1ccccc1
CD69, CD69 (gene 969)
  outcome: inactive

## C[C@H]1C[C@@H]2[C@H]([C@@H](O)C[C@@]3(C)[C@H]2CC[C@]3(O)C(=O)CO)[C@@]2(C)C=CC(=O)C=C12
CD69, CD69 (gene 969)
  outcome: inactive

## CC(=O)[C@H]1CC[C@H]2[C@@H]3CC=C4C[C@@H](O)CC[C@]4(C)[C@H]3CC[C@]12C
CD69, CD69 (gene 969)
  outcome: inactive

## CC[Si](OC(C)=O)(OC(C)=O)OC(C)=O
CD69, CD69 (gene 969)
  outcome: inactive

## N#Cc1ccc(CC(=NNC(=O)Nc2ccc(OC(F)(F)F)cc2)c2cccc(C(F)(F)F)c2)cc1
[1]
  outcome: inactive
[2]
  outcome: inactive
[3]
  outcome: inactive
[4]
  outcome: inactive
[5]
  AC50: 784 nM (active)
[6]
  outcome: inactive
[7]
  outcome: inactive
[8]
  outcome: inactive
[9]
  outcome: inactive

## COc1cc(C=O)ccc1OC(=O)C(C)C
CD69, CD69 (gene 969)
  outcome: inactive

## CN(C)C(=N)N=C(N)N
[1]
  outcome: inactive
[2]
  outcome: inactive
[3]
  outcome: inactive
[4]
  outcome: inactive
[5]
  outcome: inactive
[7]
  outcome: inactive
[8]
  outcome: inactive
[9]
  outcome: inactive
